HT1080NT lethal: kills 2HG-producing HT-1080-NT fibrosarcoma cells | HT-1080-NT fibrosarcoma viability, CellTiter-Glo ATP luminescence, 48 h | Potency, µM (titrated, usually from 46.1 µM), inactives show top-dose activity, negative = less viability, usual class: cytotoxic | 360,000 compounds, 1.6% hits | AID 686970;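 note: NT is the 2HG producing partner of a matched IDH1 knockdown line; 0% = DMSO-treated cells and -100% = media-only wells without cells; nearly all actives have a fitted effect of over 55% in size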
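Viability by CellTiter-Glo luminescence after 48 h compound exposure at 37C of HT-1080-NT cells (750/well, RPMI, 5% FBS). % activity scaled between DMSO wells and medium-only wells, then curve-fitted and categorized by curve class.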
TDP1 cell CPT: growth inhibition of DT40 Tdp1-/-;hTDP1 cells with camptothecin (screen for TDP1 inhibitors); chicken DT40 Tdp1-/-;hTDP1 cells + 20 nM CPT, ATP luminescence, 48 h; Potency, µM (top dose mostly 46.2 µM), for inactives: top-dose activity change, negative = growth inhibition, hits mostly inhibitors; 420,000 compounds, 12% hits; AID 686979; note: % is set by controls: 0 for no effect and ±100 for the full control effect; nearly all actives have a fitted effect of over 55% in size
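Cell growth measured by CellTiter-Glo luminescence after a minimum 48 h, 37 C compound exposure with 20 nM CPT in Tdp1-knockout DT40 cells stably expressing hTDP1, seeded 400/well; qHTS titration format.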
HT1080 IDH1KD tx: toxicity to HT-1080 IDH1 knockdown cells (counter line) | 360,000 compounds, 2% hits | HT-1080 IDH1 knockdown viability, ATP luminescence, 48 h | Potency, µM (series often up to 46.1 µM), for inactives: at the top dose activity, negative = toxicity, most hits filed as cytotoxic | AID 686971;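 note: 0% = DMSO wells and -100% = cell-free medium wells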
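IDH1KD HT-1080 cells, 750/well, RPMI + 5% FBS; compound pinned after 2 h settling; 48 h, 37 °C; CellTiter-Glo luminescence; % activity normalised to DMSO and no-cell wells; curves fitted, classed by r2 and efficacy.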
TGFb inhibitor: TGF-b pathway inhibition; HepG2 CAGA-GFP TGF-b/SMAD3 reporter, GFP fluorescence, 18 h; TGF-beta stimulated, 500 pg/mL final; Potency, µM (top dose mostly 46.1 µM), for the others: at the top dose activity, negative = inhibition, usual class: inhibitors; 410,000 compounds, 1.2% hits; AID 588855; note: % is set by controls: 0 for no effect and ±100 for the full control effect; nearly all actives have a fitted effect of over 65% in size
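Using HEPG2 CAGA-GFP reporter cells at 1000 cells/well, we pinned test compounds, stimulated with recombinant TGF-beta (500 pg/mL final) and measured total well GFP after 18 h.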
DT40 TDP1 no CPT: qHTS for Inhibitors of human tyrosyl-DNA phosphodiesterase 1 (TDP1): qHTS in cells in absence of CPT; AID 686978, 2013; Potency, µM (top dose mostly 46.2 µM), inactives show at the top dose activity change, negative = growth inhibition, hits mostly inhibitors; 420,000 compounds, 15% hits; DT40 Tdp1-/- hTDP1 cells, no CPT, ATP luminescence, 48 h; note: % is set by controls: 0 for no effect and ±100 for the full control effect; nearly all actives have a fitted effect of over 55% in size
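DT40 Tdp1-/-;hTDP1 cells, no CPT (DMSO vehicle only), 400 cells/well; compounds pin-transferred; ≥48 hr, 37 °C; CellTiter-Glo 30 min RT dark, luminescence read.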
HepG2 tox: HepG2 cytotoxicity, counter-screen for TGF-b inhibitors | HepG2 CAGA-GFP viability, ATP luminescence, 18 h | Potency, µM (series often up to 46.1 µM), for the others: at the highest dose activity change, negative = cytotoxicity, most hits filed as cytotoxic | 410,000 compounds, 0.76% hits | AID 588856
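HepG2 CAGA-GFP cells (1000/well, DMEM with 1% FBS) received compound, then TGF-beta at 500 pg/mL final, and were incubated 18 hours at 37 degrees C. Viability was read by CellTiter-Glo luminescence. Media-only wells were set as complete cell-killing and DMSO as no toxicity.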
Active calls of the source: *; ? = inconclusive; . = no result given; [ ] = another dose, or the depositor's remark. The list is not random: actives were taken first. Their share in the collection is about 17%. Calls come from the whole dose curve; as a rule, active = well fitted curve in the direction sought with a large enough effect; inconclusive = small, poorly fitted or top-dose-only effect, or another doubt; inactive = no such curve, though single readings can be large; an effect the other way counts as inactive or inconclusive. Potency is the fitted concentration of half-maximal effect.

SMILES	HT1080NT lethal	TDP1 cell CPT	HT1080 IDH1KD tx	TGFb inhibitor	DT40 TDP1 no CPT	HepG2 tox
Cc1nn(-c2ccccc2)c(Cl)c1/C=N/NC(=O)c1cccc(S(=O)(=O)N2CCCC2)c1	2%	-28%	0%	?	10µM*	-3%
CCOC(=O)c1nc2cc3n(c(CC(C)C)c-2c1C)CC(C)=C3C	13%	21µM*	7%	-13%	?	-20%
CN(Cc1ccccc1)C(=O)c1[nH]cnc1C(=O)Nc1ccccc1F	18%	-6%	17%	-4%	-8%	-16%
O=C(Nc1ncc(Cc2cccc(C(F)(F)F)c2)s1)c1ccc(-c2cccc([N+](=O)[O-])c2)o1	?	15µM*	?	-7%	?	-14%
COc1ccc(CNc2ncncc2-c2ccccc2Cl)c(OC)c1	.	-2%	.	.	-17%	.
CC(CCc1ccccc1)NC(=O)CCc1cn(C)c2ccccc12 (stereo unspecified)	25%	-1%	18%	0%	18µM*	-16%
COc1ccc(NS(=O)(=O)c2cccc(NC(=O)c3ccc(S(=O)(=O)N4CCCCCC4)cc3)c2)cc1	?	3.7µM*	?	0%	2.6µM*	-21%
CCC(=O)N1CCN(c2nc(-c3ccc(Cl)cc3)cs2)CC1	-4%	23µM*	?	-3%	23µM*	2%
Cc1cc2n(n1)CCC(=O)N2Cc1ccc(C(=O)Nc2cccc(C(F)(F)F)c2)cc1	.	15µM*	.	-19%	15µM*	-34%
O=C(COC(=O)c1ccccc1C(=O)c1ccc(Cl)c([N+](=O)[O-])c1)NC1CCCCCC1	8.9µM*	?	3.2µM*	?	23µM*	-78%
C[C@@H]1CN([C@@H](C)CO)C(=O)c2cc(N(C)C)ccc2O[C@@H](C)CCCCO[C@@H]1CN(C)Cc1ccc2c(c1)OCO2	12%	16µM*	10%	3%	16µM*	-11%
CC(C)(C)OC(=O)N1CCN(c2nc(-c3cccs3)nc3ccccc23)CC1	2%	13µM*	1%	.	8.9µM*	.
Cc1ccccc1C(=O)Nc1c(C(=O)N(CCN(C)C)Cc2ccco2)oc2ccccc12	-18%	?	?	-19%	?	-46%
CCOc1ccc2nc(SC3CC(=O)N(c4cccc(OC)c4)C3=O)sc2c1 (stereo unspecified)	12%	3.3µM*	10%	8%	3.7µM*	31%
CCOC(=O)c1ccc(NC(=O)Nc2ccc(S(N)(=O)=O)cc2)cc1	1%	-4%	2%	15%	-2%	6%
C=CC[C@@H](CC(=O)N[C@H](CO)Cc1ccccc1)C(=O)N[C@H](COC(=O)[C@@H](CC=C)CC(=O)OC(C)(C)C)Cc1c[nH]c2ccccc12	?	?	?	?	?	-30%
Cc1ccccc1CC1(CO)CCCN(Cc2ccccc2Cl)C1 (stereo unspecified)	-21%	1%	?	-19%	-17%	-22%
COCCNC(=O)C1(C)CCCN(C(=O)COc2ccccc2)C1 (stereo unspecified)	?	21µM*	5%	14%	1.8µM*	-10%
CN(CC(=O)Nc1ccc(F)cc1)C(=O)CCc1ccccc1	0%	2%	2%	5%	-11%	3%
CCOC(=O)c1cc(-c2ccccc2)n(CC(=O)Nc2ccc(OC)cc2OC)c1C	.	16µM*	.	-4%	?	7%
Cc1ccc(-n2ncc3c2CCCC3NC(=O)c2csnn2)cc1C (stereo unspecified)	1%	?	-7%	-4%	?	-6%
COc1cccc(NC(=O)Cn2cc(S(=O)(=O)N3CCCC3)c(S(=O)(=O)N3CCCC3)c2)c1	.	-5%	.	-28%	-18%	7%
COc1cccc(-c2nc(CS(=O)(=O)CC(=O)NC3CCCCC3C)c(C)o2)c1 (stereo unspecified)	-2%	?	17%	2%	-28%	-2%
Cn1nc(C2CC2)cc1NC(=O)C1(C)CCN1C(=O)Cc1ccc(-c2ccccc2)cc1 (stereo unspecified)	-15%	21µM*	-17%	6%	21µM*	-51%
CC(=O)c1ccc(NC(=O)CSc2nnc3ccc(-c4ccc(Cl)cc4)nn23)cc1	.	-12%	.	-5%	-11%	6%
SMILES	HT1080NT lethal	TDP1 cell CPT	HT1080 IDH1KD tx	TGFb inhibitor	DT40 TDP1 no CPT	HepG2 tox
O=C(Nc1nc2ccc(F)cc2s1)c1nc(S(=O)(=O)Cc2ccccc2)ncc1Cl	.	2.3µM*	.	?	2.3µM*	-116%
COc1cc(NC(=O)Cn2c(-c3ccccc3)cc(C(C)=O)c2C)cc(OC)c1	.	21µM*	.	0%	16µM*	6%
O=C1CCC(C(=O)N2CCSCC2)CN1CCc1cccc(F)c1 (stereo unspecified)	13%	-6%	18%	7%	-18%	-2%
CCCN1C(=O)c2ccccc2NC1c1ccc(OC)c(COc2ccc([N+](=O)[O-])cc2)c1 (stereo unspecified)	.	10µM*	.	-9%	10µM*	-9%
CC[C@@H](C)[C@@H](C(=O)N1CCN(C(=O)OC(C)(C)C)CC1)n1cc(CCCCNC(=O)OC(C)(C)C)nn1	-2%	13µM*	-2%	-8%	13µM*	-5%
O=C(NC1CC1)c1cccc2c1C(=O)c1ccc(N3CCC(Cc4ccccc4)CC3)cc1S2(=O)=O	1%	23µM*	2%	-13%	13µM*	-12%
COc1ccc(N(CC(=O)NCc2ccc(C)cc2)S(=O)(=O)c2c(C)noc2C)cc1	6%	-7%	0%	10%	1%	4%
COC(=O)c1cccc(NC(=O)/C=C/c2cccc([N+](=O)[O-])c2)c1	-25%	?	?	24%	13µM*	-3%
NNC(=O)c1cc2cc(OC(F)(F)F)ccc2[nH]1	-17%	0%	-23%	47%	-26%	1%
COc1ccc(C(=O)Nc2cc(C)nn2-c2cccc(F)c2)cc1OC	-8%	-17%	0%	12%	-29%	-2%
CCOC(=O)C1=C(CS(=O)(=O)c2ccc(F)c(C)c2)NC(=O)NC1c1ccccc1OC (stereo unspecified)	.	29µM*	.	?	?	-28%
CC(C)(C)NC(=O)C[C@H]1C[C@H](C(=O)N2CCOCC2)[C@@]2(C)c3[nH]c4cc(-c5ccco5)ccc4c3CCN2C1=O	3%	?	3%	?	?	-18%
c1ccc2cnccc2c1	.	0%	.	-1%	-5%	6%
COc1ccc(C(=O)N/N=C/c2cc3ccccc3[nH]c2=S)cc1	-25%	1.5µM*	?	12%	1.5µM*	-60%
C#Cc1ccccc1OCCCN1CCC(C(O)(c2ccccc2)c2ccccc2)CC1	16µM*	9.2µM*	16µM*	.	8.2µM*	.

Screens from PubChem BioAssay.
